Results reported in PubChem BioAssay (NCATS).
Records with an inconclusive call do not appear. Entries that show only a call come without a potency. The source made the active and inactive calls. Calls follow the shape of the dose curve; as a rule, active = well fitted inhibition curve with a large enough effect; inconclusive = small, poorly fitted or top-dose-only effect; inactive = flat fitted curve, though single readings scatter.

What was measured:
Experiment in all cases: qHTS profiling for inhibitors of Plasmodium falciparum proliferation (AID 504749); also: nearly all actives have a fitted effect of over 60% in size
Settings in all cases: P. falciparum in erythrocytes, SYBR Green DNA, 72 h; series mostly up to 28.7 µM
7G8 = system: 7G8
In short: (§1)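 Each compound contacts P. falciparum-infected red blood cells for 72 h at 37 C; lysis buffer (Tris, EDTA, saponin, Triton X, SYBR Green I) is added and fluorescence measured next morning; values normalized to controls.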

AA1029 = system: AA1029
In short: as §1

AS120 = system: AS120
In short: as §1

ATS189 = system: ATS189
In short: as §1

C2A = system: C2A
In short: as §1

CP185 = system: CP185
In short: as §1

CP191 = system: CP191
In short: as §1

CP192 = system: CP192
In short: as §1

CP194 = system: CP194
In short: as §1

CP201 = system: CP201
In short: as §1

CP203 = system: CP203
In short: as §1

CP211 = system: CP211
In short: as §1

CP217 = system: CP217
In short: as §1

CP237 = system: CP237
In short: as §1

CP238 = system: CP238
In short: as §1

CP247 = system: CP247
In short: as §1

CP250 = system: CP250
In short: as §1

CP252 = system: CP252
In short: as §1

ATS95 = system: ATS95
In short: as §1

CP215 = system: CP215
In short: as §1
Potency is read from the fitted curve at half-maximal effect.

| Compound | Potency (7G8) | Potency (AA1029) | Potency (AS120) | Potency (ATS189) | Potency (C2A) | Potency (CP185) | Potency (CP191) | Potency (CP192) | Potency (CP194) | Potency (CP201) | Potency (CP203) | Potency (CP211) | Potency (CP217) | Potency (CP237) | Potency (CP238) | Potency (CP247) | Potency (CP250) | Potency (CP252) | Potency (ATS95) | Potency (CP215) |
| --- | --- | --- | --- | --- | --- | --- | --- | --- | --- | --- | --- | --- | --- | --- | --- | --- | --- | --- | --- | --- |
| CC(O)C(=O)O (configuration not stated) | inactive | inactive | inactive | inactive | inactive | inactive | inactive | inactive | inactive | inactive | inactive | inactive | inactive | inactive | inactive | inactive | inactive | inactive |  |  |
| CC1=C(C(=O)OC(C)C)C(c2cccc([N+](=O)[O-])c2)C(C(=O)OC2CN(C(c3ccccc3)c3ccccc3)C2)=C(N)N1 (configuration not stated) | 3.16 µM (active) | 7.08 µM (active) | 4.47 µM (active) | 7.08 µM (active) |  | 10 µM (active) | 7.08 µM (active) | 7.57 µM (active) | 6.75 µM (active) | 7.57 µM (active) | 12 µM (active) | 6.75 µM (active) | 6.31 µM (active) | 12.6 µM (active) | 8.91 µM (active) | 10 µM (active) | 8.91 µM (active) | 10 µM (active) | 11.2 µM (active) | 7.57 µM (active) |
| CCCCCC=CCC=CCCCCCCCC(=O)OCC | inactive | inactive | inactive | inactive | inactive | inactive | inactive | inactive | inactive | inactive |  | inactive | inactive | inactive | inactive | inactive | inactive | inactive | inactive | inactive |
| CC(C)(Oc1ccc(Cl)cc1)C(=O)O | inactive | inactive | inactive | inactive | inactive | inactive | inactive | inactive | inactive | inactive | inactive | inactive | inactive | inactive | inactive | inactive | inactive | inactive |  | inactive |
| O=C(Nc1ccc(Oc2ccc(Cl)cc2)c(Cl)c1)c1cc(I)cc(I)c1O |  | inactive |  | inactive | inactive | inactive |  | inactive | inactive | inactive |  | inactive | 0.158 µM (active) |  | inactive |  |  |  | inactive |  |
| CC(=O)c1ccc2c(c1)N(CCCN1CCC(CCO)CC1)c1ccccc1S2 |  | inactive | inactive | inactive | inactive | inactive | inactive | inactive |  | inactive |  | inactive | inactive |  | inactive | inactive | inactive | inactive | inactive |  |
| O=C1[C@H]2CCCC[C@H]2C(=O)N1CCCCN1CCN(c2nsc3ccccc23)CC1 |  | inactive | inactive | inactive |  | inactive |  | inactive | inactive | inactive | inactive | inactive | inactive |  | inactive | inactive | inactive | inactive | inactive | inactive |
| COCc1c(C(C)C)nc(C(C)C)c(/C=C/[C@@H](O)C[C@@H](O)CC(=O)O)c1-c1ccc(F)cc1 |  | inactive | inactive | inactive | inactive | inactive | inactive | inactive | inactive | inactive |  | inactive | inactive | inactive | inactive |  | inactive | inactive | inactive |  |
| Oc1ccc(Cl)c2cccnc12 |  | inactive | inactive | inactive | inactive | inactive |  | inactive | inactive | inactive |  | inactive | inactive |  | inactive | inactive | inactive | inactive | inactive | inactive |
| C#C[C@]1(O)CC[C@H]2[C@@H]3CCc4cc(OC5CCCC5)ccc4[C@H]3CC[C@@]21C |  | inactive |  | inactive | inactive | inactive |  | inactive | inactive | inactive | inactive | inactive | inactive | inactive | inactive | inactive | inactive | inactive |  | inactive |
| Oc1c(I)cc(Cl)c2cccnc12 |  |  | 10 µM (active) | 12.6 µM (active) | 11.2 µM (active) | 11.2 µM (active) | 11.2 µM (active) |  | inactive | inactive | inactive | inactive | 8.91 µM (active) | inactive | 11.2 µM (active) | 12.6 µM (active) | 5.01 µM (active) | 11.2 µM (active) | inactive |  |
| CN(C)CCOc1ccccc1Cc1ccccc1 |  | 7.94 µM (active) | 1.78 µM (active) |  |  |  |  | inactive |  | inactive |  |  |  | 3.16 µM (active) | 7.94 µM (active) |  |  |  |  |  |
| CN1CCN(C(c2ccccc2)c2ccccc2)CC1 |  |  | inactive | inactive | inactive | inactive | inactive | inactive |  | inactive |  | inactive | inactive |  | inactive | inactive | inactive | inactive |  |  |
| Oc1c(I)cc(I)c2cccnc12 |  |  |  |  | inactive |  |  |  |  |  |  |  |  |  |  |  |  |  |  |  |
| CC(C)(C(=O)c1cccnc1)c1cccnc1 |  | inactive | inactive | inactive | inactive | inactive | inactive | inactive | inactive | inactive |  | inactive | inactive | inactive | inactive | inactive | inactive | inactive | inactive | inactive |
| CN=C(NC#N)Nc1ccc(C2=NNC(=O)CC2C)cc1 (configuration not stated) |  |  |  |  |  |  |  | inactive | inactive | inactive | inactive | inactive |  |  |  |  |  |  |  | inactive |
| CC(C)=CCC1C(=O)N(c2ccccc2)N(c2ccccc2)C1=O |  |  |  |  | inactive |  |  |  |  | inactive |  |  |  | 11.2 µM (active) | inactive | inactive |  |  |  | 13.5 µM (active) |
| CC/C(=C(/CC)c1ccc(O)cc1)c1ccc(O)cc1 |  | inactive | inactive |  | inactive | inactive |  | inactive | inactive | inactive | inactive | inactive | inactive | inactive | inactive | inactive | inactive | inactive | inactive | inactive |
| COc1cc2c(cc1OC)C(=O)C(CC1CCN(Cc3ccccc3)CC1)C2 (configuration not stated) |  |  | inactive |  |  |  | 8.91 µM (active) | inactive | inactive | inactive |  | inactive |  | inactive |  | inactive |  | inactive | inactive | inactive |
| CCCCCCCCCCCCCCCC[N+](C)(C)CCN(Cc1ccc(OC)cc1)c1ncccn1 |  |  |  | inactive |  |  | 0.794 µM (active) | inactive | inactive | inactive |  | inactive |  |  |  |  |  | inactive |  | inactive |
